Source: PubChem BioAssay (NCI)
The panel holds about 83,000 compounds, 20% with a hit somewhere; the sample as a whole holds those more often.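 Method: cells in 96-well plates; compound added at one concentration; 48 h incubation; percent growth measured; values under 10 scored active.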 The source made the active and inactive calls.

Legend:
Assay in all cases: NCI-60 one-dose screen, 48 h (100 = growth as untreated, 0 = no growth, -100 = all killed)
Conditions in all cases: 10 µM unless noted
HCT-15 colon = test system: HCT-15 colon
HT29 colon = test system: HT29 colon
SNB-75 CNS = test system: SNB-75 CNS
SNB-19 CNS = test system: SNB-19 CNS
U251 CNS = test system: U251 CNS
PC-3 prostate = test system: PC-3 prostate
UACC-62 melanoma = test system: UACC-62 melanoma
LOX IMVI melanoma = test system: LOX IMVI melanoma
SK-MEL-28 melanoma = test system: SK-MEL-28 melanoma
SK-MEL-2 melanoma = test system: SK-MEL-2 melanoma
EKVX NSCLC = test system: EKVX NSCLC
SN12C renal = test system: SN12C renal
UO-31 renal = test system: UO-31 renal
TK-10 renal = test system: TK-10 renal
ACHN renal = test system: ACHN renal
CAKI-1 renal = test system: CAKI-1 renal
CCRF-CEM leukemia = test system: CCRF-CEM leukemia
MOLT-4 leukemia = test system: MOLT-4 leukemia
A498 renal = test system: A498 renal

Measured: growth

OCC(O)c1nc2ccc3[nH]ncc3c2c2c1CCCC2 (stereo unspecified)
active: HCT-15 colon 5.03% | HT29 colon 9.08% | SNB-75 CNS -60.8% | SNB-19 CNS 7.63% | U251 CNS 7.68% | PC-3 prostate 9.74% | UACC-62 melanoma -8.7% | LOX IMVI melanoma 2.42% | SK-MEL-28 melanoma -3.58% | SK-MEL-2 melanoma 9.63% | EKVX NSCLC 5.55% | UO-31 renal 7.51% | TK-10 renal 4.51% | ACHN renal 4.18% | CAKI-1 renal 7.54% | CCRF-CEM leukemia 6.71% | MOLT-4 leukemia 1.37%
inactive: SN12C renal 11.8%

CC[C@@H](C(=O)[C@@H](C)[C@@H](O)[C@H](C)[C@@H]1O[C@@H]([C@@H](CC)C(=O)O)CC[C@@H]1C)[C@H]1OC2(C=C[C@@H](O)[C@]3(CC[C@@](C)([C@H]4CC[C@](O)(CC)[C@H](C)O4)O3)O2)[C@H](C)C[C@@H]1C (stereo partly specified)
active: SNB-75 CNS -28.8% | SNB-19 CNS -33.7% | U251 CNS 0.353% | UACC-62 melanoma -96.2% | LOX IMVI melanoma 8.3% | SK-MEL-28 melanoma -89.8% | SK-MEL-2 melanoma -55.1% | A498 renal -79.2% | MOLT-4 leukemia -8.95%
inactive: HCT-15 colon 19.8% | HT29 colon 13.5% | PC-3 prostate 31.2% | EKVX NSCLC 34.3% | SN12C renal 16.1% | UO-31 renal 20.4% | TK-10 renal 29.7% | ACHN renal 33.4% | CAKI-1 renal 18.2%

COc1cc2c(cc1-c1c(C)noc1C)ncc1nc(C3CCOCC3)n([C@H](C)COC(F)F)c12
inactive: HCT-15 colon 22.8% | HT29 colon 24.5% | SNB-75 CNS 29.9% | SNB-19 CNS 47.6% | U251 CNS 51.8% | PC-3 prostate 34.3% | UACC-62 melanoma 17.8% | LOX IMVI melanoma 12.6% | SK-MEL-28 melanoma 55.8% | SK-MEL-2 melanoma 67% | EKVX NSCLC 50.4% | SN12C renal 57% | UO-31 renal 15.7% | TK-10 renal 25.3% | ACHN renal 34.6% | CAKI-1 renal 26.7% | CCRF-CEM leukemia 48.3% | MOLT-4 leukemia 46.6%
active: A498 renal -13.5%

COc1cc(/C=C/c2cc(/C=C/c3ccc(O)c(OC)c3)n(-c3c(Cl)cccc3Cl)c(=O)n2)ccc1O
active: HT29 colon -30.4% | U251 CNS 8.54% | LOX IMVI melanoma 2.83% | MOLT-4 leukemia 9.71%
inactive: HCT-15 colon 10.3% | SNB-75 CNS 49.4% | SNB-19 CNS 34.1% | PC-3 prostate 34.9% | UACC-62 melanoma 38.2% | SK-MEL-28 melanoma 17.6% | SK-MEL-2 melanoma 82.9% | EKVX NSCLC 41.4% | SN12C renal 27.8% | UO-31 renal 25.2% | TK-10 renal 86% | ACHN renal 37.8% | CAKI-1 renal 63.2% | A498 renal 78.5% | CCRF-CEM leukemia 10.4%

COc1ccc2cc(-c3nn(-c4ccc(C(=O)O)cc4)cc3CO)ccc2c1
inactive: HCT-15 colon 98.1% | HT29 colon 98.7% | SNB-75 CNS 80.9% | SNB-19 CNS 103% | U251 CNS 104% | PC-3 prostate 98.7% | UACC-62 melanoma 103% | LOX IMVI melanoma 101% | SK-MEL-28 melanoma 112% | SK-MEL-2 melanoma 83.2% | EKVX NSCLC 90.7% | SN12C renal 106% | UO-31 renal 86.6% | TK-10 renal 104% | ACHN renal 104% | A498 renal 94.5% | CCRF-CEM leukemia 102% | MOLT-4 leukemia 84.7%

Nc1n[nH]c2ccc([C@@H]3Nc4ccc5cn[nH]c5c4[C@H]4C5CCC(C5)[C@@H]34)cc12 (stereo partly specified)
active: SNB-75 CNS -12.5%
inactive: HCT-15 colon 15% | HT29 colon 13.1% | SNB-19 CNS 31.4% | U251 CNS 23% | PC-3 prostate 16.4% | UACC-62 melanoma 39.4% | LOX IMVI melanoma 31.9% | SK-MEL-28 melanoma 61% | SK-MEL-2 melanoma 55.5% | EKVX NSCLC 48.7% | SN12C renal 43.9% | UO-31 renal 38.9% | TK-10 renal 74.3% | ACHN renal 39.2% | CAKI-1 renal 33.2% | CCRF-CEM leukemia 15.6% | MOLT-4 leukemia 20.8%

C=CC(COC(c1ccccc1)(c1ccccc1)c1ccccc1)N(CC)CC (stereo unspecified)
inactive: HCT-15 colon 16.7% | HT29 colon 14.6% | SNB-75 CNS 73% | SNB-19 CNS 82.1% | U251 CNS 52.5% | PC-3 prostate 47.9% | UACC-62 melanoma 44.8% | LOX IMVI melanoma 49.5% | SK-MEL-28 melanoma 59.4% | SK-MEL-2 melanoma 85.8% | EKVX NSCLC 76.1% | SN12C renal 58.3% | UO-31 renal 59.4% | TK-10 renal 79.8% | ACHN renal 81.7% | CAKI-1 renal 67.1% | A498 renal 73.8%
active: MOLT-4 leukemia 8.88%

O=c1ccccc(-c2ccc(-c3ccco3)cc2)c1O
active: U251 CNS 8.2% | UACC-62 melanoma -42.3% | LOX IMVI melanoma 8.59% | UO-31 renal -12.2% | ACHN renal 9.23% | CCRF-CEM leukemia 5.03% | MOLT-4 leukemia 7.73%
inactive: HCT-15 colon 29% | HT29 colon 24.9% | SNB-75 CNS 38.8% | SNB-19 CNS 19.3% | PC-3 prostate 32% | SK-MEL-28 melanoma 30.7% | SK-MEL-2 melanoma 19.9% | EKVX NSCLC 11.8% | SN12C renal 11.3% | TK-10 renal 33.5% | A498 renal 39%

CCCCCCCCCCCCC[N+](C)(C)Cc1ccccc1
active: HT29 colon -62.7% | SNB-75 CNS -52.9% | SNB-19 CNS -60.7% | U251 CNS 7.89% | PC-3 prostate -23.7% | UACC-62 melanoma -83.9% | LOX IMVI melanoma -88.3% | SK-MEL-28 melanoma -57% | SK-MEL-2 melanoma -80.2% | EKVX NSCLC 3.49% | SN12C renal -55.7% | TK-10 renal -59.5% | MOLT-4 leukemia -10.1%
inactive: HCT-15 colon 64.7% | UO-31 renal 43.6% | ACHN renal 16.8% | CAKI-1 renal 76.5%

COc1ccc(/C=N/C2=C(C#N)C(c3ccc(N(C)C)cc3)c3ccc4ccccc4c3O2)cc1 (stereo unspecified)
active: SNB-75 CNS -7.87%
inactive: HCT-15 colon 38.7% | HT29 colon 48.4% | SNB-19 CNS 68% | U251 CNS 71.1% | PC-3 prostate 52.5% | UACC-62 melanoma 48.3% | LOX IMVI melanoma 37.3% | SK-MEL-28 melanoma 74.4% | SK-MEL-2 melanoma 62.6% | EKVX NSCLC 61.3% | SN12C renal 72.3% | UO-31 renal 46.5% | TK-10 renal 132% | ACHN renal 66% | CAKI-1 renal 19.6% | CCRF-CEM leukemia 63.1% | MOLT-4 leukemia 54.4%

COc1cccc(NC(=O)c2sc3nc(C)c(C(C)=O)cc3c2N)c1
inactive: HCT-15 colon 35.9% | HT29 colon 38.7% | SNB-75 CNS 22.7% | SNB-19 CNS 40.2% | U251 CNS 33.7% | PC-3 prostate 47.8% | UACC-62 melanoma 26.7% | LOX IMVI melanoma 47.2% | SK-MEL-28 melanoma 71% | SK-MEL-2 melanoma 24.5% | EKVX NSCLC 56.4% | SN12C renal 55.9% | UO-31 renal 75.2% | TK-10 renal 55.7% | ACHN renal 63.3% | A498 renal 17.2% | CCRF-CEM leukemia 51.6% | MOLT-4 leukemia 44.9%

COc1ccc(C2C(C#N)=C(N)Oc3n[nH]c(-c4cccs4)c32)cc1I (stereo unspecified)
inactive: HCT-15 colon 81.4% | HT29 colon 98.4% | SNB-75 CNS 77.9% | SNB-19 CNS 87.1% | U251 CNS 90.6% | PC-3 prostate 85.8% | UACC-62 melanoma 79.1% | LOX IMVI melanoma 89% | SK-MEL-28 melanoma 108% | SK-MEL-2 melanoma 101% | EKVX NSCLC 96% | SN12C renal 96.5% | UO-31 renal 81.8% | TK-10 renal 99.7% | ACHN renal 98.5% | A498 renal 77.4% | CCRF-CEM leukemia 76.3% | MOLT-4 leukemia 74.9%

CCCCN1CCCn2c1nc1c2c(=O)n(CCC)c(=O)n1CCC
inactive: HCT-15 colon 106% | HT29 colon 97.8% | SNB-75 CNS 74.2% | SNB-19 CNS 96.6% | U251 CNS 91.8% | PC-3 prostate 91.3% | UACC-62 melanoma 85.4% | LOX IMVI melanoma 93.8% | SK-MEL-28 melanoma 103% | SK-MEL-2 melanoma 90.1% | EKVX NSCLC 97.2% | SN12C renal 93.2% | UO-31 renal 76.8% | TK-10 renal 97.1% | ACHN renal 88.4% | CAKI-1 renal 89.1% | A498 renal 80.2% | MOLT-4 leukemia 103%

CCN(CC)c1ccc(/C=N\NC(=O)/C=C/C=C/c2ccc3c(c2)OCO3)c(O)c1
inactive: HCT-15 colon 21.3% | HT29 colon 67.8% | SNB-75 CNS 58.8% | SNB-19 CNS 61% | U251 CNS 43.3% | PC-3 prostate 40.9% | UACC-62 melanoma 29.1% | LOX IMVI melanoma 18.2% | SK-MEL-28 melanoma 52.1% | SK-MEL-2 melanoma 65.7% | EKVX NSCLC 52.2% | SN12C renal 54.1% | UO-31 renal 25% | TK-10 renal 37.8% | ACHN renal 25.6% | CAKI-1 renal 29.3% | MOLT-4 leukemia 18.3%

Cc1cc(N2CCSCC2)nc(NC2CCCC(Nc3ccnc4cc(Cl)ccc34)C2)n1 (stereo unspecified)
inactive: EKVX NSCLC 24.1% | A498 renal 22.9%
active: HCT-15 colon -67.8% | HT29 colon -58.7% | SNB-75 CNS -60.1% | SNB-19 CNS 1.4% | U251 CNS -65.7% | PC-3 prostate -45.7% | UACC-62 melanoma -87.8% | LOX IMVI melanoma -84.8% | SK-MEL-28 melanoma -79.9% | SK-MEL-2 melanoma -81% | SN12C renal -29% | UO-31 renal -94% | TK-10 renal -57.9% | ACHN renal -61.9% | CCRF-CEM leukemia -20.5% | MOLT-4 leukemia -9.85%

COc1cccc(/C=C2\Oc3cc(OCCN4CCCC4)ccc3C2=O)c1
inactive: HCT-15 colon 67% | HT29 colon 35.2% | SNB-75 CNS 87.3% | SNB-19 CNS 102% | U251 CNS 92.1% | PC-3 prostate 83.6% | UACC-62 melanoma 106% | LOX IMVI melanoma 76.1% | SK-MEL-28 melanoma 102% | SK-MEL-2 melanoma 102% | EKVX NSCLC 89.3% | SN12C renal 97.3% | UO-31 renal 80.8% | TK-10 renal 89.3% | ACHN renal 104% | CAKI-1 renal 98.5% | CCRF-CEM leukemia 71.6% | MOLT-4 leukemia 88.9%

CCOC(=O)c1c(C)oc2ncnc(N3CCN(C(=S)Nc4ccccc4)CC3)c12
inactive: HCT-15 colon 90.6% | HT29 colon 102% | SNB-75 CNS 80.5% | SNB-19 CNS 96.5% | U251 CNS 89.7% | PC-3 prostate 91.8% | UACC-62 melanoma 87.2% | LOX IMVI melanoma 90.7% | SK-MEL-28 melanoma 107% | SK-MEL-2 melanoma 95.3% | EKVX NSCLC 91.2% | SN12C renal 92.7% | UO-31 renal 75.1% | TK-10 renal 100% | ACHN renal 92% | CAKI-1 renal 79.6% | CCRF-CEM leukemia 92.3% | MOLT-4 leukemia 91.3%
